Shown are actives, neighbours in structure and some others; about 2.6% of the full set was active somewhere.
PABP FP inh = PABP-poly(A) binding inhibition; actives 1% (n = 290,000); P11940; PABP-poly(A) RNA binding, fluorescence polarization; AID 2014; calls only at 35 µM;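 note: calls also rest on retests at 20 µM and on dose response follow-up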
Target sequence (P11940 whole entry, looked up): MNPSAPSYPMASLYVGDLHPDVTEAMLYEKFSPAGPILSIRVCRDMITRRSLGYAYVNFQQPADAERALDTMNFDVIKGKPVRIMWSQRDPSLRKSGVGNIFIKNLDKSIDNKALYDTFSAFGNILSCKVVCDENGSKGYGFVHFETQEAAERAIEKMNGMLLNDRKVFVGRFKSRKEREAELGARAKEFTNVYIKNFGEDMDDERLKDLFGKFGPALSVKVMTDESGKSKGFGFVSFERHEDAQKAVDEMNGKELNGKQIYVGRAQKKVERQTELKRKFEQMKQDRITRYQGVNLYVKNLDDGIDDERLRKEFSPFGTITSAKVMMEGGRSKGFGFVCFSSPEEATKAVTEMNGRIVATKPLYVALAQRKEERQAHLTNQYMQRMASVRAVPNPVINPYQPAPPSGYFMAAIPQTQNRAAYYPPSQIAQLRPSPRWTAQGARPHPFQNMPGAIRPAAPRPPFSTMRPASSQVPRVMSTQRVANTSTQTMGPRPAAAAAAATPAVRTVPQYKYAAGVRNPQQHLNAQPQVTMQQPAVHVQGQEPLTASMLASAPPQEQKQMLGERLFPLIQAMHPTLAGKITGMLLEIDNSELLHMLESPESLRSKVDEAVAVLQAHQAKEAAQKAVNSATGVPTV
MLLE-PAM2 inh = blocks PAM2 peptide binding to the PABP1 MLLE domain; inhibition, % at 20 µM; GST-MLLE / FITC-PAM2 fluorescence polarization; P11940; actives 0.36% (n = 360,000); in the data active = inhibition above about 35%, passing the limit was not always enough;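 note: plate controls were DMSO wells with GST-MLLE for no effect and wells lacking GST-MLLE protein for full effect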
A3A deaminase = inhibitors of human APOBEC3A DNA deaminase. actives 0.41% (n = 330,000). recombinant A3A, FAM/TAMRA ssDNA deamination fluorescence. inhibition, % at 20 µM. AID 493011. P31941;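 active = at least 40% inhibition at 20 µM here, with at most 30% in a related deaminase screen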;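 note: plate controls were A3A with DMSO for no effect and wells lacking A3A enzyme for full effect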
eIF4H inh = inhibitors of RNA binding by human eIF4H | inhibition, % at 35 µM | actives 0.94% (n = 290,000) | Q15056 | AID 2012 | eIF4H fluorescence polarization binding assay;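 note: calls also rest on retests at 20 µM and on dose response follow-up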
APOBEC3G inh = inhibitors of human APOBEC3G DNA deaminase. inhibition, % at 20 µM. actives 0.28% (n = 330,000). AID 493012. recombinant A3G, ssDNA deamination FAM/TAMRA fluorescence. Q9HC16;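 active = inhibition of at least 40% at 20 µM, with no more than 30% in the related APOBEC3A deaminase screen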;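 note: plate controls were DMSO wells with A3G for no effect and wells lacking A3G enzyme for full effect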
PHOSPHO1 block = blocks human PHOSPHO1 phosphatase activity; actives 1.1% (n = 290,000); Q8TCT1; inhibition, % at 13.3 µM; recombinant PHOSPHO1, absorbance phosphatase assay; in the data active = inhibition above about 60%
A3G conf = confirmation of human APOBEC3G DNA deaminase inhibitors; shares compounds with APOBEC3G inh; recombinant A3G ssDNA deaminase, UDG/FAM-TAMRA fluorescence; inhibition, % at 20 µM; actives 72% (n = 890);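 active = inhibition reaching a set limit in any replicate at 20 µM, the limit being 80% of the first screen's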
UDG A3G counter = counter-screen for APOBEC3G inhibitors: E. coli UDG; shares compounds with APOBEC3G inh; UDG counterscreen, FAM/TAMRA oligo fluorescence; inhibition, % at 20 µM; 710 tested, under 10 active; AID 504715;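 active = compounds giving 40% or more inhibition at 20 µM in any one of the three replicates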;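 note: plate controls were DMSO wells with UDG and oligo for no effect and DMSO wells lacking both for full effect; inhibitors lower the FAM signal released by uracil excision and alkaline cleavage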
Active calls of the source: *; i = inactive; ? = inconclusive; nt = not tested or not shown; + = active, no number. Unless noted, the rule behind the calls is not given here.

SMILES	PABP FP inh	MLLE-PAM2 inh	A3A deaminase	eIF4H inh	APOBEC3G inh	PHOSPHO1 block	A3G conf	UDG A3G counter
O=C(O)c1ccc(NCc2ccncc2)cc1	i	-9.9	-0.8	4.9	-5.5	23.6	nt	nt
COc1ccc(NCc2nnc(SCC(=O)c3ccc(OC)cc3)o2)cc1	i	12.6	0.1	-3.9	-6.8	56.7	nt	nt
CCc1nc2ccc(C(=O)N(C)Cc3ccccc3)cn2c1N(CC)CCN(C)C	nt	-2.4	nt	nt	nt	nt	nt	nt
Cc1cc(-c2n[nH]c(=S)n2/N=C/c2cccc(O)c2)n[nH]1	i	-16.0	-0.9	-1.7	48.6*	-80.5	82.4*	-4.0
O=c1c2ccccc2sn1-c1ccc(F)cc1	nt	36.9*	1.1	nt	85.8*	nt	79.8*	-2.3
CCC(C)Oc1ccc(/C=C/c2[nH]c(=O)[nH]c(=O)c2[N+](=O)[O-])cc1OC (stereo not given)	i	-9.5	0.9	9.9	2.4	17.5	nt	nt
Oc1cc(NCc2ccc(F)cc2)cc2cccnc12	nt	21.7	-3.8	nt	-7.8	nt	nt	nt
Cc1cc(F)ccc1S(=O)(=O)Nc1ncnc2sc3c(c12)CCC3	i	4.4	-1.0	7.7	51.1*	-12.6	-4.0	1.6
Cc1ccc2ccccc2c1C(O)c1ncc(-c2ccccc2Cl)[nH]1 (stereo not given)	nt	6.1	nt	nt	nt	nt	nt	nt
CCOC(=O)c1c(NC(=O)C2CCCO2)sc2c1CCC2 (stereo not given)	i	-0.7	0.2	-2.4	-2.4	-50.4	nt	nt
CCOC(=O)Cc1csc(SCn2nnc3ccccc3c2=O)n1	i	16.9	-2.7	-1.9	-4.0	38.7	nt	nt
CCOc1ccc(C(=S)NC2CCCCC2)cc1OCC	i	31.4	-1.4	-8.4	55.7*	nt	49.1*	-1.4
Nn1c(COc2ccc(Cl)cc2)n[nH]c1=S	i	-25.9	0.5	-2.5	53.4*	-6.2	57.7*	2.7
COC(=O)CC(N)c1ccc(Br)cc1 (stereo not given)	i	-15.7	-2.4	1.0	-12.6	16.6	nt	nt
Nc1nc(-c2cc3c(cc2Cl)OCCO3)cs1	i	17.7	-0.6	-4.2	52.0*	13.9	-8.9	-3.4
O=c1c2cc(N3CCOCC3)ccc2[nH]c(=S)n1Cc1cccc(Cl)c1	i	-82.3	-5.6	5.3	-7.4	-68.4	nt	nt
CC1(C(=O)NS(=O)(=O)c2cccs2)CCN1C(=O)CC1CCCCC1 (stereo not given)	nt	8.4	nt	nt	nt	nt	nt	nt
CC[C@]12c3[nH]c4ccc(Cl)cc4c3CCN1C(=O)[C@@H](CC(=O)NCCCn1ccnc1)C[C@@H]2C(=O)N1CCN(C(=O)c2ccco2)CC1	nt	5.2	3.5	nt	1.1	nt	nt	nt
Cc1cc(-c2n[nH]c(=S)n2/N=C/c2cccc([N+](=O)[O-])c2)n[nH]1	i	-32.2	-1.6	-3.5	64.7*	0.8	73.0*	-1.6
CCOc1ccc(NC(=O)c2ccc(F)cc2F)cc1	nt	-6.1	-1.4	nt	-7.7	nt	nt	nt
COc1cc(/C=N/n2c(COc3ccccc3)n[nH]c2=S)cc(Br)c1O	i	12.7	1.4	5.5	46.3*	28.0	70.4*	-2.3
Cc1sc(NC(=O)c2ccccc2)c(C(=O)c2ccccc2)c1C	i	18.8	1.6	3.4	50.2*	3.2	36.9*	-2.5
CCN(c1cccc(C)c1)S(=O)(=O)c1ccc(-n2cccn2)cc1	i	9.6	0.0	-11.8	3.3	-0.7	nt	nt
S=c1[nH]nc(COc2ccccc2)n1/N=C/c1ccncc1	i	-91.7	-6.7	11.3	62.4*	-116.3	82.1*	-1.7
Cc1ccc(-n2sc3ccccc3c2=O)cc1	i	15.7	1.7	7.9	76.9*	56.2	70.6*	-3.9
SMILES	PABP FP inh	MLLE-PAM2 inh	A3A deaminase	eIF4H inh	APOBEC3G inh	PHOSPHO1 block	A3G conf	UDG A3G counter
COc1ccc(N2C(=O)CC(Sc3n[nH]c(-c4ccccc4)n3)C2=O)cc1 (stereo not given)	i	31.5	-3.4	7.3	52.8*	23.7	62.1*	-2.3
CCOC(=O)CNC(=O)CSc1nnc(Cn2c(=O)sc3ccccc32)n1C	i	-3.3	-0.8	3.3	-5.4	-9.5	nt	nt
C=C(C)C(=O)Nc1cccc(C2=NOC3(C2)C[C@H](C(N)=O)N(C(=O)/C=C/C)C3)c1 (stereo not given in full)	+	2.6	5.6	87.8*	86.3*	0.1	91.3*	-4.2
C=C(C)C(=O)Nc1cccc(C2=NOC3(C2)C[C@@H](C(N)=O)N(C(=O)/C=C/CC)C3)c1 (stereo not given in full)	+	1.7	10.9	84.1*	91.4*	13.3	92.8*	-2.0
Nc1cc(S(=O)(=O)Nc2cc(Cl)ccc2Cl)ccc1N1CCOCC1	i	33.0	1.0	65.6	48.3*	-82.0	34.1*	5.7
CCOC(=O)C1=C(C)N(c2ccc(OC)cc2)C(=O)/C1=C\c1ccc(O)c(OCC)c1	i	18.8	0.1	-11.6	67.3*	-104.1	2.5	nt
COc1ccc(CCN2CC(C(=O)N(C)CCn3nc(C)cc3C)CCC2=O)cc1 (stereo not given)	i	1.9	-5.4	-6.8	-7.0	6.8	nt	nt
Cc1c(Cc2ccc3c(c2)OCO3)sc(NC(=O)C2CC2)c1C(N)=O	i	30.5	0.3	2.4	48.4*	-144.9	30.6	nt
O=[N+]([O-])c1ccc2c(c1)C(O)n1ncnc1S2 (stereo not given)	i	14.4	-4.2	0.3	-9.8	27.8	nt	nt
COc1cc(CNCCNC(=O)c2nonc2N)ccc1OCc1ccc(Cl)cc1	i	-3.7	-7.1	1.5	78.9*	45.4	-1.7	-5.6
COc1cccc(CN2CCC2(C)C(=O)Nc2cccc(Oc3ccccc3)c2)c1F (stereo not given)	nt	-1.6	nt	nt	nt	nt	nt	nt
O=C(O)c1ccc(/C=N/n2cc(-c3ccccc3)[nH]c2=S)cc1	i	22.8	-5.1	14.1	58.4*	97.3*	80.1*	-3.7
C=CCn1c(-c2ccc3ncccc3c2)n[nH]c1=S	i	-27.4	1.4	-0.9	56.3*	-20.6	59.7*	-4.0
CCc1n[nH]c(=S)n1/N=C/c1ccc(N(CC)CC)cc1	i	4.8	-7.5	-12.3	46.5*	-19.6	48.5*	1.4
O=C1c2cccc3cccc(c23)C(=O)N1CCO	nt	3.3	nt	nt	nt	nt	nt	nt
S=c1[nH]nc(COc2ccccc2)n1-c1ccc(Cl)cc1	nt	-26.4	nt	nt	nt	nt	nt	nt
S=c1[nH]nc(COc2ccccc2)n1/N=C/c1ccccn1	i	-27.3	-3.9	-5.7	54.9*	32.1	85.9*	0.6
CC(=O)Nc1ccc(S(=O)(=O)N(C)C2CCN(C)CC2)cc1	i	1.4	-2.7	-0.4	-8.8	nt	nt	nt
